Here are results for 3 compounds from PubChem BioAssay (EPA / NIEHS).

Assay [1] concerns the target CCAAT/enhancer-binding protein beta (Homo sapiens) (UniProt P17676). Description: ATG_C_EBP_CIS: Attagene CIS-FACTORIAL HepG2 Assay for human CCAAT/Enhancer Binding Protein (C/EBP) beta (AID 2282927). The conditions noted are these: HepG2 Attagene cis-factorial transcription factor reporter; actives raise or lower the signal. The method in brief: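 HepG2 transiently transfected with multiplexed reporter units under cis-regulatory promoters reporting endogenous C/EBPb activity. After 24 h exposure, reporter mRNA assayed by RT-PCR, fluorescent labelling, HpaI digestion and capillary electrophoresis; bidirectional fitting versus DMSO.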

A short description of assay [2]: ATG_DR4_LXR_CIS: Attagene CIS-FACTORIAL HepG2 Assay for human Liver X Receptor (LXR), DR4 submotif (AID 2282929). The note with it: HepG2 Attagene DR4 cis-reporter, mRNA transcription; actives raise or lower the signal. The method, boiled down:
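Total RNA from 24 h-treated, MRTU-transfected HepG2 cells underwent reverse transcription, PCR, fluorescent primer extension and restriction digestion before capillary electrophoresis. Both increases and decreases in reporter signal were fitted against DMSO.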

Assay [3] can be described thus: ATG_AP_2_CIS: Attagene CIS-FACTORIAL HepG2 Assay for human Activator Protein 2 (AP-2) (AID 2282932). The conditions noted are these: HepG2 AP-2 cis-reporter, Attagene transcription factor profiling; actives raise or lower the signal. The method in brief: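 Liver-derived HepG2 line, cis-reporter system measuring endogenous factors; 24 h dosing; reporter mRNA detected by fluorescent RT-PCR and capillary electrophoresis.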

The target of assay [4] is Transcription factor E2F1 (Homo sapiens) (UniProt Q01094). The assay can be described thus: ATG_E2F_CIS: Attagene CIS-FACTORIAL HepG2 Assay for human E2F Transcription Factor 1 (AID 2282935). The conditions noted are these: HepG2 Attagene cis-reporter, E2F reporter RNA transcripts; actives raise or lower the signal. The method in brief:
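Liver-derived HepG2 cells expressing transfected promoter-driven reporter units received test chemical for 24 hours. Signal gains or losses were fitted bidirectionally against DMSO.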

Assay [5] in a line: ATG_E_Box_CIS: Attagene CIS-FACTORIAL HepG2 Assay for human Enhancer Box (E-box) (AID 2282936). The note with it: HepG2 E-box cis-reporter transcription, actives raise or lower the signal. The method in brief: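 In this cell-based setup, HepG2 cells bearing transfected promoter-driven reporter units were exposed to chemicals for 24 h; reporter transcripts were amplified, 6-FAM-labelled, cut with HpaI and sized by capillary electrophoresis.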

A short description of assay [6]: ATG_M_19_CIS: Attagene CIS-FACTORIAL HepG2 Assay for M19 Transcription Factor (Internal Marker) (AID 2282939). The conditions noted are these: HepG2 Attagene CIS-FACTORIAL M19 internal marker reporter; actives raise or lower the signal. The method in brief:
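Chemical-treated HepG2 (24 h) with MRTU constructs; reporter transcripts detected by fluorescent RT-PCR fragment analysis on capillary electrophoresis. Internal background marker, DMSO as baseline.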

A short description of assay [7]: ATG_GLI_CIS: Attagene CIS-FACTORIAL HepG2 Assay for human Zinc Finger Protein GLI1 (AID 2282945). The conditions noted are these: HepG2, Attagene cis-factorial reporter mRNA, GLI element; actives raise or lower the signal. The method, boiled down:
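Transiently transfected HepG2 cells report endogenous transcription factor activity via cis-element-driven reporter units. After 24 h compound exposure, reporter mRNA was measured by RT-PCR with capillary electrophoresis; bidirectional fitting against DMSO baseline.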

Assay [8] in a line: ATG_ISRE_CIS: Attagene CIS-FACTORIAL HepG2 Assay for human Interferon Regulatory Factor 1 (IRF1) binding to an Interferon-Stimulated Response Element (ISRE) (AID 2282948). The conditions noted are these: HepG2 ISRE cis-reporter (Attagene), mRNA transcription readout; actives raise or lower the signal. The method, boiled down:
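Endogenous transcription factor activity read as reporter transcript abundance via RT-PCR and capillary electrophoresis. HepG2 cells transiently transfected, 24 h chemical exposure. Gain or loss fitted against DMSO baseline.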

A short description of assay [9]: ATG_M_32_CIS: Attagene CIS-FACTORIAL HepG2 Assay for M32 Transcription Factor (Internal Marker) (AID 2282949).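 Note: background control marker of the multiplexed CIS panel rather than a real target.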 The conditions noted are these: HepG2 Attagene cis-factorial M32 reporter, mRNA; actives raise or lower the signal. The method, boiled down: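 HepG2 transfectants (cis-regulated reporter transcription units) dosed 24 h. Reporter mRNA by RT-PCR plus CE, analysed as gain or loss relative to DMSO.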

Assay [10] can be described thus: ATG_PXRE_CIS: Attagene CIS-FACTORIAL HepG2 Assay for human Pregnane X Receptor Element (PXRE) (AID 2282957). The note with it: HepG2 Attagene CIS-FACTORIAL PXRE reporter, mRNA; actives raise or lower the signal. The method in brief: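 Bidirectional activity, baselined to DMSO, derived from reporter mRNA fluorescence (RT-PCR plus capillary electrophoresis) in HepG2 cells bearing cis-promoter reporter units, 24 h exposure.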

Assay [11] is described as follows: ATG_Sox_CIS: Attagene CIS-FACTORIAL HepG2 Assay for human SRY-box transcription factor (SOX) (AID 2282960). The conditions noted are these: HepG2 Attagene cis-factorial SOX reporter, mRNA; actives raise or lower the signal. The method, boiled down:
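HepG2, cis reporter units, 24 h exposure. Reporter mRNA: RT-PCR → FAM labelling → HpaI → CE fluorescence. Bidirectional fit vs DMSO.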

The target of assay [12] is Transcription factor Sp1 (Homo sapiens) (UniProt P08047). Description: ATG_Sp1_CIS: Attagene CIS-FACTORIAL HepG2 Assay for human Specificity Protein 1 (Sp1) (AID 2282961). The conditions noted are these: HepG2 Sp1 cis-reporter transcription, actives raise or lower the signal. The method in brief:
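Liver-derived HepG2 cells, cis-element reporter library, 24 h treatment; RNA isolated, cDNA amplified with reporter-specific primers, FAM-labeled fragments sized on capillary analyzer. DMSO baseline, bidirectional curve fit.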

Assay [13] has as its target Signal transducer and activator of transcription 3 (Homo sapiens) (UniProt P40763). The assay can be described thus: ATG_STAT3_CIS: Attagene CIS-FACTORIAL HepG2 Assay for human Signal Transducer and Activator of Transcription 3 (STAT3) (AID 2282963). The note with it: HepG2, Attagene cis-factorial STAT3 reporter transcription; actives raise or lower the signal. The method, boiled down: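 Fluorescence intensity of 6-FAM-labelled reporter fragments, separated by capillary electrophoresis after RT-PCR, gave the signal. Cells were HepG2 transfected with cis-element reporter units and treated 24 h; fitting was bidirectional relative to DMSO.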

Assay [14] can be described thus: ATG_TA_CIS: Attagene CIS-FACTORIAL HepG2 Assay for human TA Basal Promoter (AID 2282964). The note with it: HepG2 Attagene CIS-factorial TA basal promoter reporter; actives raise or lower the signal. The method in brief:
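Background internal-marker endpoint from a 52-component HepG2 cis-reporter panel. Cells treated 24 h; reporter transcripts quantified via RT-PCR and CE fluorescence against DMSO baseline.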

The nature of assay [15]: ATG_TCF_b_cat_CIS: Attagene CIS-FACTORIAL HepG2 Assay for human T-Cell-Factor with beta-catenin (TCF/b-cat) (AID 2282965). The note with it: HepG2 TCF/beta-catenin cis-reporter transcription, actives raise or lower the signal. The method in brief: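 HepG2 cells transiently transfected with cis-promoter-driven multiplexed reporter units; reporter mRNA measured 24 h after dosing by RT-PCR, FAM labelling, HpaI digestion and capillary electrophoresis. Bidirectional fitting relative to DMSO baseline.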

Assay [16] is described as follows: ATG_TAL_CIS: Attagene CIS-FACTORIAL HepG2 Assay for human TAL Basal Promoter (AID 2282966).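 Note: background control endpoint measuring basal TAL promoter reporter mRNA not a specific factor.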 The conditions noted are these: HepG2 Attagene cis-factorial TAL promoter reporter; actives raise or lower the signal. The method, boiled down: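 Human hepatoma HepG2 cells, transfected with promoter-regulated reporter units, were treated 24 h. Reporter transcript levels, measured through RT-PCR and capillary electrophoresis, were fitted for gain or loss relative to DMSO.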

Assay [17] addresses X-box-binding protein 1 (Homo sapiens) (UniProt P17861). The assay can be described thus: ATG_Xbp1_CIS: Attagene CIS-FACTORIAL HepG2 Assay for human X-box Binding Protein 1 (XBP1) (AID 2282972). The note with it: HepG2 XBP1 cis-element reporter, Attagene multiplex; actives raise or lower the signal. The method, boiled down:
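Reporter transcripts were quantified by RT-PCR with fluorescent primer extension and capillary electrophoresis after 24 h chemical exposure. Cells: transiently transfected HepG2 carrying cis-regulated reporter constructs; data fitted bidirectionally relative to DMSO.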

Assay [18] addresses Transcriptional activator Myb (Homo sapiens) (UniProt P10242). Description: ATG_Myb_CIS: Attagene CIS-FACTORIAL HepG2 Assay for human Myeloblastosis (Myb) Proto-Oncogene Transcription Factor (AID 2282986). The conditions noted are these: HepG2 Attagene CIS-FACTORIAL Myb reporter transcription; actives raise or lower the signal. The method, boiled down: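 After 24 h of compound dosing, total RNA from transfected HepG2 cells is reverse-transcribed and the reporter sequences amplified, labeled and separated by capillary electrophoresis. Values come from bidirectional fitting against DMSO.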

Assay [19] concerns the target Myc proto-oncogene protein (Homo sapiens) (UniProt P01106). Description: ATG_Myc_CIS: Attagene CIS-FACTORIAL HepG2 Assay for human Myelocytomatosis (Myc) Proto-Oncogene Transcription Factor (AID 2282990). The note with it: HepG2, Attagene cis-reporter transcription factor activity; actives raise or lower the signal. The method in brief: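 Transiently transfected HepG2 cells bearing cis-promoter reporter units for endogenous transcription factors; 24 h exposure. Reporter mRNA measured by RT-PCR, 6-FAM primer extension, HpaI cut and capillary electrophoresis; bidirectional fit relative to DMSO.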

A short description of assay [20]: ATG_Oct_MLP_CIS: Attagene CIS-FACTORIAL HepG2 Assay for human Octamer-Binding Transcription Factor (Oct) (AID 2282993). The conditions noted are these: HepG2 Attagene cis-factorial Oct reporter, mRNA; actives raise or lower the signal. The method, boiled down:
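Using HepG2 cells bearing transfected cis-reporter constructs, mRNA induction was read after 24 h by fluorescent RT-PCR and capillary electrophoresis, with DMSO defining baseline for gain- or loss-of-signal fits.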

Active and inactive are the calls of the source. Rule for the calls: active = hit-call score of the fitted dose curve at least 0.9, where 1 is the maximum; inactive = score below 0.9.

In general, AC50 refers to the concentration at which the activity in the assay is half-maximal.

Sequence of Signal transducer and activator of transcription 3 (Homo sapiens) (P40763 whole entry, looked up, the tested form may be a part): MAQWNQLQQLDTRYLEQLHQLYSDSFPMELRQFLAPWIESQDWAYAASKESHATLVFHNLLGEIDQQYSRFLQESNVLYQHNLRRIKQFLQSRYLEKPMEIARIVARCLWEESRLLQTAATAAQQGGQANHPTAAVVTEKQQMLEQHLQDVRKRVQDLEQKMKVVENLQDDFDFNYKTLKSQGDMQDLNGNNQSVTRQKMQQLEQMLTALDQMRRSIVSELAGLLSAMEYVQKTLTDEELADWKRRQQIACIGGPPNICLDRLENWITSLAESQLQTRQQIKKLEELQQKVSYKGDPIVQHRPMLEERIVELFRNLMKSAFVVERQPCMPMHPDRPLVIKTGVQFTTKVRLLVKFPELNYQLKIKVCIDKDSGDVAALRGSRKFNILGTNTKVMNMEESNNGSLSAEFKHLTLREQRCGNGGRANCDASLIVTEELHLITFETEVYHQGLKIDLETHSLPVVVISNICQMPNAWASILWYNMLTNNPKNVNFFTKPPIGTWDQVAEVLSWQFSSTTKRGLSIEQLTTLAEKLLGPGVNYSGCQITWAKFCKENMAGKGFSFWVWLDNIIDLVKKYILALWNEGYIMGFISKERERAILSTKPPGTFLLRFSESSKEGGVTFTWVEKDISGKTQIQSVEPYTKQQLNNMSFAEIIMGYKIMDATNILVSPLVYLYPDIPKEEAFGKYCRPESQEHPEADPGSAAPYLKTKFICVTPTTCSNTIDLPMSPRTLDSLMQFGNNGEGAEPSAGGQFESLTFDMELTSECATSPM
Sequence of X-box-binding protein 1 (Homo sapiens) (P17861 whole entry, looked up): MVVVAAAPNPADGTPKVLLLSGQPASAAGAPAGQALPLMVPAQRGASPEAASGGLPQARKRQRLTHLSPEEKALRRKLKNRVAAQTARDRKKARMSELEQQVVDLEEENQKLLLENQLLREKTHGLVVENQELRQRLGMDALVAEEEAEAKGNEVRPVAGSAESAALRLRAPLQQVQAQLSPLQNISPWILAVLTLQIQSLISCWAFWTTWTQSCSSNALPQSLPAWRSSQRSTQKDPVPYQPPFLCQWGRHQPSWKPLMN
Sequence of Transcriptional activator Myb (Homo sapiens) (P10242 whole entry, looked up): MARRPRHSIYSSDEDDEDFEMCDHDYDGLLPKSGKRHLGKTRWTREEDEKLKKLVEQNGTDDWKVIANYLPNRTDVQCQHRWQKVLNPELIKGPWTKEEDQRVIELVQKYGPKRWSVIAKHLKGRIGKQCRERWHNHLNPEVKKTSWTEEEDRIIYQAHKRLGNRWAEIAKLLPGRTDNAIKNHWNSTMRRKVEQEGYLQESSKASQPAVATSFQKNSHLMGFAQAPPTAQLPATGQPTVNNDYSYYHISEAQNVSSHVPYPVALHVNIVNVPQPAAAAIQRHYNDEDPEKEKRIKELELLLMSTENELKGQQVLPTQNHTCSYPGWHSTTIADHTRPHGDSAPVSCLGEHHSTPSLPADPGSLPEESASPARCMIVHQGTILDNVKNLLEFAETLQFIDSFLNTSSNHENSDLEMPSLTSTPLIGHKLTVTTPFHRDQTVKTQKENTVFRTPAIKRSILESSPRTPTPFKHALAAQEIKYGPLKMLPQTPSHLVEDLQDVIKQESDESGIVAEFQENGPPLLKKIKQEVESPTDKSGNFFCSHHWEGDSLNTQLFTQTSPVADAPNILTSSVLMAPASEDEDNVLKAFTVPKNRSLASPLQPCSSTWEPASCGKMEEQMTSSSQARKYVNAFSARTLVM
Sequence of CCAAT/enhancer-binding protein beta (Homo sapiens) (P17676 whole entry, looked up): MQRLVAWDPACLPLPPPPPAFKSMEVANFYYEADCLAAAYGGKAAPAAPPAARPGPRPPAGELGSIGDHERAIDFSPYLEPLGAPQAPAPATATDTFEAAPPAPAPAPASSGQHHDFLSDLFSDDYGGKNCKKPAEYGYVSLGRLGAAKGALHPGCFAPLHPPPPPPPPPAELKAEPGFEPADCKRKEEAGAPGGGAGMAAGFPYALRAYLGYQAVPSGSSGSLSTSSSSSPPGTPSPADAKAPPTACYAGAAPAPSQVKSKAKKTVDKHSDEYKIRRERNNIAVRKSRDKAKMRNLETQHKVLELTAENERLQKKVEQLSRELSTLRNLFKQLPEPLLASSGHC
Sequence of Transcription factor Sp1 (Homo sapiens) (P08047 whole entry, looked up, the tested form may be a part): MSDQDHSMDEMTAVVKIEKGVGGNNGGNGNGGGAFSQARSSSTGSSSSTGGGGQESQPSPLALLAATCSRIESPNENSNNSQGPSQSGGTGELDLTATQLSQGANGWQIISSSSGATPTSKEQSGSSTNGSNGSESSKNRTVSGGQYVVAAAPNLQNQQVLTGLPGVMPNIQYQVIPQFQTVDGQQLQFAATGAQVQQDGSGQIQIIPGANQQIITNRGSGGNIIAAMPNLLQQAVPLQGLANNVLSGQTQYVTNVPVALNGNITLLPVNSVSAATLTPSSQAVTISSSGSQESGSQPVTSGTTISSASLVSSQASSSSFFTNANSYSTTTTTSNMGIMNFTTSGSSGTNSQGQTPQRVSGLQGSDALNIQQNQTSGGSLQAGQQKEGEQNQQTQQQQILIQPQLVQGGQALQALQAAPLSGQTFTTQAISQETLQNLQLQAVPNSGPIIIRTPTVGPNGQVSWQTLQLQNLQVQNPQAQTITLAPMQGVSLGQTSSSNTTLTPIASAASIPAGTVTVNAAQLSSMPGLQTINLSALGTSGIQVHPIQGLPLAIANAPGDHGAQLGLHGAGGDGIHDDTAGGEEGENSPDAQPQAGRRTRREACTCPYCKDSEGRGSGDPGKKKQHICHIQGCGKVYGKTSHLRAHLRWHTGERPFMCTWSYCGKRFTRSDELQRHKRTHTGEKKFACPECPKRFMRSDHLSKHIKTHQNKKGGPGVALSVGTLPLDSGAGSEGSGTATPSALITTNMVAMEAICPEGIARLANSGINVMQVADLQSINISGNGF
Sequence of Transcription factor E2F1 (Homo sapiens) (Q01094 whole entry, looked up): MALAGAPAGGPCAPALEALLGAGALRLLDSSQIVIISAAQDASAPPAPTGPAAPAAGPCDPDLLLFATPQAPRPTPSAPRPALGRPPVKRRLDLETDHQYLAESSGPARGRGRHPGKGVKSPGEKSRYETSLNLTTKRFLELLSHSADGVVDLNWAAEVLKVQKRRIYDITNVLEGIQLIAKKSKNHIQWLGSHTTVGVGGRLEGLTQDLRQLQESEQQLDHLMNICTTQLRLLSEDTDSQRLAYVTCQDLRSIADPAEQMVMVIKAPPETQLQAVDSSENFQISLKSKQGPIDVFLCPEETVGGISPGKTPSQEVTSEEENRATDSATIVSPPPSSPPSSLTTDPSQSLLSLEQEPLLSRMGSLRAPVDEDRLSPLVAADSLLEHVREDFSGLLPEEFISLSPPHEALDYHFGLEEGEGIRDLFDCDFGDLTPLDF
Sequence of Myc proto-oncogene protein (Homo sapiens) (P01106 whole entry, looked up): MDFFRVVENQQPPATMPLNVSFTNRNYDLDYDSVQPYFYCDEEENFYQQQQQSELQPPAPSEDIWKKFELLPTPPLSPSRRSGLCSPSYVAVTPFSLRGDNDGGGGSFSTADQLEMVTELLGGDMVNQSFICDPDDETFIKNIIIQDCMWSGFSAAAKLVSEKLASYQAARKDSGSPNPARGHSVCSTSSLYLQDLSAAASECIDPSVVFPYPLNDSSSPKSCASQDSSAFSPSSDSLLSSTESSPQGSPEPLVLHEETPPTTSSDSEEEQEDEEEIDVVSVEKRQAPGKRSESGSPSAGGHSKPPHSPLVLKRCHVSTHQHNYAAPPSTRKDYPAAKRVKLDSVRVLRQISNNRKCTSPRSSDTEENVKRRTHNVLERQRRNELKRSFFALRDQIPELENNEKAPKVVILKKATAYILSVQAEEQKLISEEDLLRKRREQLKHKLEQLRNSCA

On to `CC(C)COP(=O)(OCC(C)C)OCC(C)C`, for which the outcome in assay [1], in assay [3], in [4], in assay [5], in assay [6] and in [7] was inactive. The outcome in assay [8], in assay [9], in assay [11], in assay [12], in assay [13] and in assay [14] was inactive. Further, the compound was called inactive in assay [15], in [16], in assay [17], in assay [18], in assay [19] and in [20]. In addition, the AC50 was 57.9 µM (active) in assay [2] and 2.21 µM (active) in [10].
With `C=CC(=O)OCC(CC)CCCC` (stereo not given), the result in assay [1], in [3], in assay [4], in assay [5], in [6] and in assay [7] was inactive. In addition, the result in assay [8], in [9], in [10], in [11], in assay [12] and in assay [13] was inactive. The compound was classed as inactive in assay [14], in assay [15], in [16], in [17], in [18] and in assay [19]. Moreover, the call in assay [20] was inactive. Moreover, in [2], the AC50 is 147 µM (active).
Turning to `CN(C)C(=O)C(c1ccccc1)c1ccccc1`, the result in assay [1], in assay [2], in assay [3], in assay [4], in [5] and in assay [6] was inactive. In addition, the outcome in [7], in [8], in assay [9], in assay [11], in assay [12] and in [13] was inactive. Further, the compound was classed as inactive in [14], in assay [15], in assay [16], in assay [17], in [18] and in assay [19]. Also, in assay [20], the compound was called inactive. Besides, the AC50 in assay [10] was 9.67 µM (active).
